The full ranking holds about 33,000 sequences; the median of “e-score” is about -0.038, and the highest 2% start at about 0.33. Shown is part of a subset that was picked to be rich in the highest values.

For the assay, the target named is T1, GST-Rok-C97-191 (Bacillus subtilis subsp. subtilis str. …, UniProt O34857 97-191).
T1 sequence: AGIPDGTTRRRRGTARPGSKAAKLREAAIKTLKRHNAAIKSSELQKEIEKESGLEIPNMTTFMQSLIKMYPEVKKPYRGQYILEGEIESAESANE
The assay can be described thus: protein binding microarray; Rok is a gene silencer of Bacillus subtilis; high values mean tight binding. Conditions: protein: recombinant; tags: GST (pTH5325, pDEST15-Magic modified); dsDNA, one strand shown. In outline:
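Every oligonucleotide joins a 25-mer constant primer to a 35-mer variable part drawn from a de Bruijn sequence of order 10, so each non-palindromic 8-mer appears at least 32 times and each palindromic 8-mer 16 times. The preference for every 8-mer is reported as a unitless, rank-based enrichment score (E-score). This score spans 0.5 for the most favored 8-mer to −0.5 for the most disfavored.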
With ACATGCGG, the binding signal was 0.0405 E-score.
The result for CCATCTAC reads 0.213 E-score; that for TAACCGTA, 0.169 E-score.
Under CTTATTAA stands 0.117 E-score; under CCTTAGGA, 0.047 E-score; under CGTATATC, 0.316 E-score.
As to CACATGTC, the binding signal stood at -0.0475 E-score.
Under TAATAATA stands 0.424 E-score.
The result for ATTTCGCG reads 0.158 E-score; that for CGAAACAA, 0.0284 E-score.
The result for CCTACTTC reads 0.0914 E-score; that for CTAGTAAA, 0.289 E-score.
With GGTAGACC, the binding signal is -0.0686 E-score.
Under CCTAATAC stands 0.14 E-score; under ATATAGAT, 0.399 E-score.
Under CCTAATTA stands 0.28 E-score; under AAATTTTA, 0.374 E-score; under ACTAATAG, 0.292 E-score.
Under CGATCTAA stands -0.0333 E-score; under AGAAATTA, 0.344 E-score; under GCGGCCAA, -0.114 E-score.
In the case of ATGTAGTC, the binding signal is 0.156 E-score.
The result for CAATATTC reads 0.186 E-score.
The result for AAATAGAC reads 0.0478 E-score.
Under CCACAATA stands 0.2 E-score; under TTCCTCAA, 0.041 E-score; under AAGTAGTG, 0.211 E-score.
Regarding ACTAGATA, the binding signal came out at 0.403 E-score.
Under ACTTTGGA stands -0.0486 E-score; under AACAGCGT, -0.0978 E-score.
AAGGTAGG: the binding signal was -0.00436 E-score.
With CTATATAG, the binding signal was determined as 0.413 E-score.
The result for CCTAGTAA reads 0.145 E-score; that for ATATAGAC, -0.00572 E-score; that for TGGCTGAA, 0.00639 E-score.
Turning to TACATCTA, the binding signal was 0.369 E-score.
Under ATAATTAT stands 0.137 E-score.
Consider ACTAAATA, for which the binding signal stood at 0.354 E-score.
In the case of ACTCATCG, the binding signal is 0.0111 E-score.
The result for ATAGTAAA reads 0.357 E-score; that for CGTTTACC, -0.0458 E-score; that for CATAGTGC, -0.076 E-score.
As for ACATCAAA, the binding signal was determined as 0.02 E-score.
The result for CACAAATA reads 0.243 E-score; that for GCTAGGCA, -0.0675 E-score.
On to AGAGAATG, for which the binding signal is 0.0921 E-score.
Under AGTAGGTA stands 0.4 E-score; under ATCCCGTC, -0.181 E-score.
Under CTGCTATA stands 0.039 E-score; under AGCATAAT, 0.369 E-score.
In the case of ACATTTAC, the binding signal was 0.315 E-score.
Under AACAATGA stands 0.0026 E-score; under ACTGGCAT, 0.00831 E-score.
On to AATTTACG, for which the binding signal came out at 0.338 E-score.
As for AGTAATAA, the binding signal was 0.238 E-score.
Under CGAATGAG stands -0.0259 E-score; under AGCGCCGG, -0.146 E-score.
The result for AATTTTTA reads 0.167 E-score; that for ACTATATC, 0.284 E-score; that for CAATTTTA, 0.234 E-score.
The result for AGGCACAT reads -0.0618 E-score; that for GTGAGATA, 0.0844 E-score; that for CGAAGCTA, 0.0414 E-score.
Consider CTACTGAA, for which the binding signal was 0.098 E-score.
Under AACTAGAA stands 0.363 E-score.
In the case of GAATAATC, the binding signal was -0.0939 E-score.
As for GATGAAGC, the binding signal was 0.0229 E-score.
The result for CCACTTAG reads -0.0775 E-score.
With AAGGTAGC, the binding signal was 0.158 E-score.
Under ATCAACTG stands 0.0687 E-score.
Under GGAAACAA stands 0.0324 E-score; under CTAATTAA, 0.275 E-score; under CAATTCTA, 0.287 E-score.
The result for ACATGACC reads 0.104 E-score.
For AGCGGACG, the binding signal was 0.000189 E-score.
As to CCGTACTC, the binding signal is 0.0243 E-score.
Under ATGTAAAC stands 0.031 E-score; under AGTTTCCG, 0.112 E-score.
Under CCTACATC stands 0.187 E-score; under CGGCCGAG, -0.169 E-score.
For CAGTTGAC, the binding signal was 0.0118 E-score.
As for AAAACTAG, the binding signal was determined as 0.364 E-score.
For AACACCCA, the binding signal was determined as -0.114 E-score.
The result for ACTATTCT reads 0.217 E-score; that for CTAGATAA, 0.3 E-score.
In the case of AAGTACTA, the binding signal came out at 0.385 E-score.
Under AATGGTAT stands 0.328 E-score; under TATAATAA, 0.374 E-score; under AAGAAATA, 0.145 E-score.
The result for AAGCGAGT reads -0.052 E-score; that for GATATGTA, 0.303 E-score.
Under GAGAACCC stands -0.104 E-score.
As for ATTTATAC, the binding signal was 0.348 E-score.
As for CTGACATC, the binding signal is -0.162 E-score.
The result for CTGTAATC reads 0.13 E-score.
Under AAGATAAT stands 0.339 E-score; under ATTATTTA, 0.37 E-score; under CGGCAAAC, 0.168 E-score.
For the sequence CCAATTAG, the binding signal is -0.111 E-score.
Under ATGCATAC stands 0.0643 E-score; under CTACTGTA, 0.384 E-score.
As for AATTTAAT, the binding signal stood at 0.321 E-score.
Under ATAATCTA stands 0.289 E-score.
As for GGGTAGAC, the binding signal came to -0.0486 E-score.
Under TACATGTA stands 0.417 E-score; under AGTAGATG, 0.29 E-score; under CTACCTAG, 0.243 E-score.
The result for CATTTACG reads 0.0408 E-score; that for AGACCTGC, -0.148 E-score.

Values taken from paper PMC6212790, “How bacterial xenogeneic silencer rok distinguishes foreign from self DNA in its resident genome”.
